The record followed here is PubChem BioAssay AID1117359 (Southern Research Institute, 2015).

The structures appear in SMILES notation. In all, about 1,500 compounds went through this assay and about 460 (31%) were called active.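 The calls were made as follows: active = viability at or below 80% at any tested concentration, marking the compound as toxic; inactive = the rest.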 These entries were drawn from the full list. Measured potencies and affinities stand elsewhere.

The nature of this experiment: viability loss in THP-1 monocytes – THP-1 cells, cytotoxicity control for Vif-APOBEC3G degradation inhibitor project, dose response (AID 1117359). As to conditions: THP-1 viability, CellTiter-Glo luminescence, 72 h; series mostly up to 40 µM; viability: at the top concentration.
Regarding `COc1ccc(CC(=O)Oc2ccc(F)c(F)c2)cc1S(=O)(=O)N1CCOCC1`, the “viability” value is 95.9% (inactive). With `O=C(NCc1ccc(F)cc1)C1CCC(CNc2c(N3CCCCC3)c(=O)c2=O)CC1` (stereo not drawn), the “viability” value was 94.3% (inactive). For `Cc1ccc(C)c(OCCC(=O)Nc2ccccc2C(=O)NC2CC2)c1`, the “viability” value was 90% (inactive). As for `CCC(CC)NC(=O)Nc1ccc(F)cc1F`, the “viability” value was 94.3% (inactive). Regarding `CS(=O)(=O)N(C(=O)NC(=O)NC1CCS(=O)(=O)C1)C1CCCCC1` (stereo not drawn), the “viability” value was 83.4% (inactive). With `O=C(CNS(=O)(=O)c1ccc2ccccc2c1)Nc1ccc(F)c(F)c1F`, the “viability” value was 103% (inactive). Take `CC(C)(C)NC(=O)CSc1nnc(-c2ccccn2)n1Cc1ccccc1`: the “viability” value is 98.6% (inactive). Consider `COc1ccc(OC)c(NC(=O)COC(=O)c2ccc(OC)c(S(=O)(=O)N3CCOCC3)c2)c1`, for which the “viability” value is 113% (inactive). For the compound `COc1ccc(NC(=O)c2ccc(S(=O)(=O)N3CCOCC3)o2)cc1`, the “viability” value is 115% (inactive). For the compound `CC(=O)Nc1ccc2c(c1)Cc1cc(N3C(=O)C=CC3=O)ccc1-2`, the “viability” value was 88.1% (inactive). Next, `NC(=O)C1CCCN(CC(=O)Nc2ccccc2C(=O)NC2CC2)C1` (stereo not drawn): 108% (inactive); `COC(=O)Cc1cc(=O)n(-c2nc3ccccc3[nH]2)[nH]1`: 93.6% (inactive). As to `CC(=O)OCCCNc1cc(Sc2nc3ccccc3s2)c2nonc2c1[N+](=O)[O-]`, the “viability” value is 102% (inactive). With `CCCC(NCC(=O)Nc1ccccc1C(=O)NC1CC1)c1ccccc1` (stereo not drawn), the “viability” value is 83.8% (inactive).

Consider `Cc1ccc(-n2nc(C)c3c(C)c(CCC(=O)O)c(C)nc32)cc1`, for which the “viability” value was 95.3% (inactive). Turning to `CCN(CC)CCCNC(=O)CSc1nc(-c2cccs2)cc(C(F)(F)F)n1`, the “viability” value was 93.7% (inactive). As to `COCCn1c(N)c(N(Cc2ccccc2)C(=O)C2CCCCC2)c(=O)[nH]c1=O`, the “viability” value was 95.3% (inactive). As to `O=C(O)c1ccc(NS(=O)(=O)c2cccc(C(=O)Nc3ccc([N+](=O)[O-])cc3)c2)cc1`, the “viability” value is 109% (inactive). Next, `O=C(CSCc1ccc(Br)cc1)NC1CC1`: 89.4% (inactive); `CC(c1ccccc1)N(C)CC(=O)NC(=O)NCCC1=CCCCC1` (stereo not drawn): 82% (inactive); `COC(=O)c1ccc(NC(=O)COc2cccc(-n3cnnn3)c2)cc1`: 94.6% (inactive). As to `CCOC(=O)c1csc(N)c1-c1ccc([N+](=O)[O-])cc1`, the “viability” value was 84.2% (inactive). On to `CCOC(=O)C/C(C)=N\Nc1ccc([N+](=O)[O-])cc1[N+](=O)[O-]`, for which the “viability” value was 105% (inactive). Next, `CCOc1ccccc1NC(=O)CCS(=O)(=O)c1ccc(Br)cc1`: 91.6% (inactive). As to `CC(=O)N1CCN(c2nc(-c3ccco3)c3c(c2C#N)CC(C)(C)SC3)CC1`, the “viability” value was 91.1% (inactive). `CC1CCCN(Cc2c(O)ccc3c2O/C(=C\c2ccco2)C3=O)C1` (stereo not drawn): the “viability” value is 88.4% (inactive). To `COc1cccc(-c2nc(-c3cccs3)no2)c1` belongs 84% (inactive); to `COc1ccc(C(C)=O)cc1CN1C(=O)NC2(CCCC2)C1=O`, 113% (inactive); to `O=C(O)C1Nc2c(Cl)cc(Cl)cc2C2C=CCC12` (stereo not drawn), 98.9% (inactive). For the compound `Cc1ncc(CO)c(/C=N/NC(=O)c2cc(O)c(O)c(O)c2)c1O`, the “viability” value is 91.7% (inactive).

Consider `COc1ccc(C(=O)N/N=C/c2cccnc2)cc1`, for which the “viability” value was 91.2% (inactive). In the case of `CCOC(=O)c1nn(-c2ccc(Cl)cc2Cl)c(=N)c(C#N)c1C`, the “viability” value is 91.6% (inactive). For `CSc1ncccc1C(=O)NCc1nnc2ccccn12`, the “viability” value is 85.7% (inactive). To `COC(=O)C1=C(C)NC(=O)NC1c1ccc2c(c1)OCO2` (stereo not drawn) belongs 86.2% (inactive); to `Cc1cc(C)n2nc(SC(C)C(=O)N3CCCC3)nc2n1` (stereo not drawn), 89.7% (inactive); to `O=C(COC(=O)c1ccccc1Br)Nc1nnc(-c2ccccc2)o1`, 101% (inactive). Turning to `O=C(Nc1ccc(F)cc1F)c1noc2c1CCC2`, the “viability” value was 95.5% (inactive). On to `CCOc1cccc(=O)c2c(C)n(C)c(C)c12`, for which the “viability” value is 86.7% (inactive).

Consider `CCOC(=O)Cn1nc(-c2ccccc2)c2cnc3ccc(C)cc3c21`, for which the “viability” value is 104% (inactive). As to `COc1ccc(/C=C/C(=O)NC(=S)Nc2ccccn2)cc1`, the “viability” value is 99.5% (inactive). To `C[C@@H]1CCCCO[C@H](CN(C)C(=O)c2ccccc2)[C@@H](C)CN([C@H](C)CO)C(=O)c2cc(NC(=O)NC3CCCCC3)ccc2O1` belongs 81.3% (inactive); to `COc1cccc(/C=N/n2c(-c3cc(C)[nH]n3)n[nH]c2=S)c1`, 95% (inactive); to `CS(=O)(=O)N1CCCCC1CCN1CCCCC1` (stereo not drawn), 96.8% (inactive). In the case of `CCOC(=O)c1cccc2c(=O)c(C(=O)c3ccc(Cl)cc3)c(C(=O)OC)[nH]c12`, the “viability” value is 97.6% (inactive).

Take `CCOC(=O)COn1c(=O)c(-c2ccc(Cl)cc2)[n+]([O-])c2ccccc21`: the “viability” value was 112% (inactive). As to `CNC(=O)C(=O)N/N=C/c1cccnc1`, the “viability” value was 81.3% (inactive).

With `COc1cccc(CN2CCSCC2)c1`, the “viability” value was 91.3% (inactive). As to `CCNC(=S)Nc1cccc(S(=O)(=O)NC2=NCCC2)c1`, the “viability” value was 101% (inactive). For the compound `CC(=O)NCCn1c(SCC(=O)Nc2ccc(C)cc2)nc2ccccc2c1=O`, the “viability” value was 89.7% (inactive). Take `CC(=O)N1CCN(c2ccc(NCc3ccc(F)cc3)cc2)CC1`: the “viability” value is 95.9% (inactive). Next, `CCC(NC(=O)Nc1ccc(O)cc1)(C(F)(F)F)C(F)(F)F`: 96% (inactive). Next, `O=C1/C(=C/c2ccco2)SC(=S)N1c1cccnc1`: 100% (inactive); `O=S(=O)(O)c1cc(O)c2c(O)c(N=Nc3cc(Cl)ccc3O)c(S(=O)(=O)O)cc2c1`: 87.5% (inactive). Regarding `Cc1ccccc1OCCC(=O)Nc1ccccc1C(=O)NC1CC1`, the “viability” value is 84.7% (inactive). As for `CC(=O)Nc1ccc(OCC(=O)N2CCc3ccccc3C2)cc1`, the “viability” value is 112% (inactive). Take `O=C(Nc1nnc(SCc2c(Cl)cccc2Cl)s1)c1cccc([N+](=O)[O-])c1`: the “viability” value was 97.1% (inactive). Regarding `Cc1ccc(N2CC(NC(=O)N3CCN(C(=O)c4ccco4)CC3)CC2=O)cc1` (stereo not drawn), the “viability” value is 85.7% (inactive).

Consider `O=C(OCC(=O)N1CCN(C(=O)c2ccco2)CC1)c1cc(-c2ccco2)nc2ccccc12`, for which the “viability” value is 86.7% (inactive). For `COc1cccc(CN2CCNC(=O)C2CC(=O)NCCn2nc(C)cc2C)c1OC` (stereo not drawn), the “viability” value was 93.5% (inactive). Turning to `Cc1ccccc1C(=O)NCC(=O)OC(C)C(=O)NC(C)CCc1ccccc1` (stereo not drawn), the “viability” value is 106% (inactive). Turning to `O=C(Nc1nc(-c2ccco2)c(-c2ccco2)s1)C1CCC1`, the “viability” value was 99.6% (inactive). On to `c1ccc(CSc2nnc(-c3ccco3)c(-c3ccco3)n2)cc1`, for which the “viability” value was 83.8% (inactive). With `CC(C)C[C@H](NC(=O)c1nc[nH]c1C(=O)N1CCN(c2ccccc2)CC1)C(=O)OC(C)(C)C`, the “viability” value was 85.4% (inactive). Regarding `O=C(c1ccc2c(c1)[nH]c(=S)n1c3ccccc3nc21)N1CCN(c2cccc(Cl)c2)CC1`, the “viability” value was 83.2% (inactive). For `COc1ccccc1N1CCN(C(=O)C(F)F)CC1`, the “viability” value was 90% (inactive). Take `Cc1cccc(N2CCN(CC(O)COc3ccc(Cl)cc3)CC2)c1` (stereo not drawn): the “viability” value was 96.6% (inactive).

`COc1cccc(=O)c2c(C)n(-c3ccc(C(=O)O)cc3)c(C)c12`: the “viability” value was 105% (inactive).

`COc1cc(C(=O)Nc2ccc(N3CCCS3(=O)=O)cc2)c([N+](=O)[O-])cc1OC`: the “viability” value is 95.8% (inactive).
